In the library only some 19% were active in any assay of this set; here they are far more common.
HepG2 tox: kills HepG2 cells in TGF-b inhibitor counter-screen; AID 588856; HepG2 CAGA-GFP viability, ATP luminescence, 18 h; actives 0.76% (n = 410,000); Potency, µM (doses to about 46.1 µM), actives largely listed as cytotoxic
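HepG2 CAGA-GFP cells (1000/well, DMEM with 1% FBS) received compound, then TGF-beta at 500 pg/mL final, and were incubated 18 hours at 37 degrees C. Viability was read by CellTiter-Glo luminescence. Media-only wells were set as complete cell-killing and DMSO as no toxicity.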
TDP1 cell CPT: DT40-hTDP1 cell growth loss with CPT; chicken DT40 Tdp1-/-;hTDP1 cells + 20 nM CPT, ATP luminescence, 48 h; AID 686979; Potency, µM (titrated, usually from 46.2 µM), usual class: inhibitors; actives 12% (n = 420,000); note: nearly all actives have a fitted effect of over 55% in size
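Chicken DT40 Tdp1-/- cells complemented with human TDP1, 400 cells/well, exposed to compounds plus 20 nM camptothecin for at least 48 h at 37 C; viability read as ATP content by CellTiter-Glo luminescence.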
IL-1B inflam inh: blocks inflammasome-driven IL-1 beta release. activity change, % at 57.5 µM. actives 4.7% (n = 360,000). AID 743279. THP-1 LPS/ATP IL-1B secretion, AlphaLISA, 16 h; active compounds read low; in the data active = activity change below about -50%; inconclusive = mostly about -30% to -49%
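Secreted IL-1B measured by AlphaLISA bead assay after 16 h compound exposure of THP-1 cells; compounds (final up to 57.5 uM) added 1 h before LPS (250 ng/mL) and ATP (1.25 mM) stimulation; lower signal means less secretion.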
DT40 TDP1 no CPT: qHTS for Inhibitors of human tyrosyl-DNA phosphodiesterase 1 (TDP1): qHTS in cells in absence of CPT | DT40 Tdp1-/- hTDP1 cells, no CPT, ATP luminescence, 48 h | Potency, µM (titrated, usually from 46.2 µM), hits mostly inhibitors | actives 15% (n = 420,000) | AID 686978, 2013; note: nearly all actives have a fitted effect of over 55% in size
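Growth kinetics read by CellTiter-Glo luminescence after ≥48 hr at 37 °C. Cells: DT40 Tdp1-/- stably carrying human TDP1, 400 per well, compound exposure in the absence of CPT (DMSO vehicle).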
TGFb SMAD3 inh: TGF-b pathway inhibition; Potency, µM (highest dose often 46.1 µM), usual class: inhibitors; HepG2 CAGA-GFP TGF-b/SMAD3 reporter, GFP fluorescence, 18 h; TGF-beta stimulated, 500 pg/mL final; actives 1.2% (n = 410,000); note: nearly all actives have a fitted effect of over 65% in size
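Read-out: total well GFP (ex488/em500-530) summed from mean per-cell fluorescence. Cells: HEPG2 CAGA-GFP, 1% FBS DMEM, 18 h at 37 degrees C with 500 pg/mL final TGF-beta. Unstimulated wells served as the full-inhibition control; stimulated DMSO wells = 0%.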
TDP1 block: TDP1 (human) enzyme inhibition; Q9NUW8; recombinant TDP1, AlphaScreen DNA substrate cleavage; Potency, µM (top dose mostly 130 µM), most hits filed as inhibitors; actives 0.28% (n = 350,000); AID 485290; note: nearly all actives have a fitted effect of over 40% in size
Target sequence (Q9NUW8 whole entry, looked up): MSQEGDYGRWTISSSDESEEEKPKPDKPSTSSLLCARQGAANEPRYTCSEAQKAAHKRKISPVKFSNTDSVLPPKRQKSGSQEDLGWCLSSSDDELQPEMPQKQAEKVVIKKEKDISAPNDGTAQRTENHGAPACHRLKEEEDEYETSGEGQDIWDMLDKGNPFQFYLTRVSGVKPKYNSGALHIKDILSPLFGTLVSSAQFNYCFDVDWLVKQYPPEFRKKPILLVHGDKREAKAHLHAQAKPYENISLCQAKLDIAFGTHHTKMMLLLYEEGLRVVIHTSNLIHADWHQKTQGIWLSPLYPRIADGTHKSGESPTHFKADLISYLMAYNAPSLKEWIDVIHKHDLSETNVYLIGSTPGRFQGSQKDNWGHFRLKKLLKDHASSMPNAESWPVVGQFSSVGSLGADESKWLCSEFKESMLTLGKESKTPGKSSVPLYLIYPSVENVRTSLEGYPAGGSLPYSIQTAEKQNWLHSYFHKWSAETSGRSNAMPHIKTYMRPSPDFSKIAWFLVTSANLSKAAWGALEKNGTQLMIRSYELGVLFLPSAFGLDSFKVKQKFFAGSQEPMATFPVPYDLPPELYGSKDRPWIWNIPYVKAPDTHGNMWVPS
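Compounds were preincubated with Tdp1 (1 nM final) for 15 min at room temperature before substrate (15 nM final) started a 5 min reaction; beads (10 ug/ml final) were then added for 10 min before AlphaScreen detection.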
A number is an active result. Unless noted, calls come from the whole dose curve; as a rule, active = well fitted curve in the direction sought with a large enough effect; inconclusive = small, poorly fitted or top-dose-only effect, or another doubt; inactive = no such curve, though single readings can be large; an effect the other way counts as inactive or inconclusive.

For Cc1ccc(N2CCN(/N=C/C3=C(N4CCOCC4)C(=C\c4ccccc4)/CC3)CC2)cc1 the results were HepG2 tox inactive, TDP1 cell CPT inactive, IL-1B inflam inh inactive, DT40 TDP1 no CPT inactive and TGFb SMAD3 inh inactive.
`CCOC(=O)C(Sc1cc(-c2ccccc2)nc2ncnn12)C(C)=O` (centres undefined) gave HepG2 tox inactive, TDP1 cell CPT inconclusive, IL-1B inflam inh inactive, DT40 TDP1 no CPT 18µM and TGFb SMAD3 inh inactive.
Screening CC(C(=O)N1CCN(c2ccc(Cl)cc2)CC1)c1ncc(C(F)(F)F)cc1Cl (centres undefined) returned HepG2 tox inactive, TDP1 cell CPT 18µM, IL-1B inflam inh inconclusive, DT40 TDP1 no CPT 23µM, TGFb SMAD3 inh inactive and TDP1 block inactive.
Screening O=C(c1cc2cc(Cl)ccc2[nH]1)N1CCc2ccccc2C1 returned HepG2 tox inactive, TDP1 cell CPT inconclusive, IL-1B inflam inh inactive, DT40 TDP1 no CPT inactive, TGFb SMAD3 inh inconclusive and TDP1 block inactive.
`O=C1NC[C@@H](c2ccccc2)OC(=O)[C@H](Cc2ccc(F)cc2)C/C=C\C[C@H]1CC(=O)N(CCO)Cc1ccccc1` gave HepG2 tox inactive, TDP1 cell CPT 21µM, IL-1B inflam inh inconclusive, DT40 TDP1 no CPT 16µM, TGFb SMAD3 inh inactive and TDP1 block inactive.
NCCNS(=O)(=O)c1cccc2c(Cl)cccc12 was read as TDP1 cell CPT 27µM, DT40 TDP1 no CPT 27µM and TDP1 block inactive.
Screening C=Cn1ccnc1P(=S)(c1ccc2c(c1)c1ccccc1n2CC)c1nccn1C=C returned HepG2 tox inactive, TDP1 cell CPT 29µM, IL-1B inflam inh inconclusive, DT40 TDP1 no CPT inconclusive, TGFb SMAD3 inh inactive and TDP1 block inactive.
COc1cc(OC)c(NC(=O)CCn2cccn2)cc1Cl was read as HepG2 tox inactive, TDP1 cell CPT inactive, DT40 TDP1 no CPT inactive, TGFb SMAD3 inh inactive and TDP1 block inactive.
`Cc1ccc(Cl)cc1NC(=O)c1cnn2c1NC(c1ccco1)CC2C(F)(F)F` (centres undefined) gave HepG2 tox inactive, TDP1 cell CPT inconclusive, IL-1B inflam inh inconclusive, DT40 TDP1 no CPT inconclusive, TGFb SMAD3 inh inactive and TDP1 block inactive.
Screening Cc1cc(C)cc(NC(=O)C2CCN(C(=O)c3cnn(-c4ccccc4)c3-n3cccc3)CC2)c1 returned HepG2 tox inactive, TDP1 cell CPT 18.4µM, DT40 TDP1 no CPT 14.6µM, TGFb SMAD3 inh inconclusive and TDP1 block inactive.
For Cc1cc(C(=O)N/N=C/c2cc(Br)ccc2OC(=O)c2ccccc2)n[nH]1 the results were HepG2 tox inactive, TDP1 cell CPT 7.3µM, IL-1B inflam inh inactive, DT40 TDP1 no CPT 6.5µM, TGFb SMAD3 inh inactive and TDP1 block inactive.
COc1ccc(C(CC(=O)Nc2cc(C)ccn2)N2Cc3ccccc3C2=O)cc1 (centres undefined) was read as HepG2 tox inactive, TDP1 cell CPT inconclusive, IL-1B inflam inh inactive, DT40 TDP1 no CPT 13µM and TGFb SMAD3 inh inactive.
`CC(=O)N1CCC(N(Cc2ccc(C)o2)C(=O)Nc2ccccc2F)CC1` gave HepG2 tox inactive, TDP1 cell CPT inactive, DT40 TDP1 no CPT inactive, TGFb SMAD3 inh inactive and TDP1 block inactive.
For COc1cc(/C=C2/CCCC(C(=O)C(F)(F)F)=C2O)ccc1O the results were HepG2 tox inactive, TDP1 cell CPT inactive, IL-1B inflam inh inactive, DT40 TDP1 no CPT inactive and TGFb SMAD3 inh inactive.
`COc1ccc(-c2cnnn2-c2ccc(NC(=O)c3ccco3)cc2)cc1OC` gave HepG2 tox inactive, TDP1 cell CPT inactive, IL-1B inflam inh inactive, DT40 TDP1 no CPT inactive, TGFb SMAD3 inh inactive and TDP1 block inactive.
`Cc1nc(NCc2ccccn2)c2c3c(sc2n1)CCCC3` gave HepG2 tox inactive, TDP1 cell CPT inconclusive, IL-1B inflam inh -54, DT40 TDP1 no CPT 21µM, TGFb SMAD3 inh inactive and TDP1 block inactive.
CCOc1ccccc1NC(=O)c1cccc(NC(=O)C2CCCC2)c1 was read as HepG2 tox inactive, TDP1 cell CPT inconclusive, IL-1B inflam inh inconclusive, DT40 TDP1 no CPT inconclusive, TGFb SMAD3 inh inactive and TDP1 block inactive.
Screening CC(=O)NC1=C(NC2CCS(=O)(=O)C2)C(=O)c2ccccc2C1=O (centres undefined) returned HepG2 tox inactive, TDP1 cell CPT 10µM, IL-1B inflam inh inactive, DT40 TDP1 no CPT 12µM, TGFb SMAD3 inh inconclusive and TDP1 block inactive.
For O=C1CC(Sc2ccc(Cl)cc2)C(=O)N1c1ccc2c(c1)OCCO2 (centres undefined) the results were HepG2 tox inactive, TDP1 cell CPT 2.91µM, DT40 TDP1 no CPT 14.6µM, TGFb SMAD3 inh inactive and TDP1 block inactive.
CCc1cc(CNC(=O)CC2C(=O)NCCN2Cc2ccc(-c3ccccc3)cc2)on1 (centres undefined) was read as HepG2 tox inactive, TDP1 cell CPT inactive, IL-1B inflam inh inactive, DT40 TDP1 no CPT inconclusive, TGFb SMAD3 inh inactive and TDP1 block inactive.
Screening COc1ccc(CCN2CC(C(=O)OCC(=O)N(C)CC(=O)Nc3ccccc3Cl)CC2=O)cc1OC (centres undefined) returned HepG2 tox inactive, TDP1 cell CPT inactive, IL-1B inflam inh inactive, DT40 TDP1 no CPT inactive and TGFb SMAD3 inh inactive.
Screening Cc1ccc(-c2noc(-c3nnn(CC(=O)Nc4cc(C)cc(C)c4)c3N)n2)cc1 returned HepG2 tox inactive, TDP1 cell CPT 1.3µM, DT40 TDP1 no CPT 1.5µM and TDP1 block inactive.
`COC(=O)c1ccc(N2CCN(S(=O)(=O)c3ccc(Br)cc3)CC2)c([N+](=O)[O-])c1` gave HepG2 tox inactive, TDP1 cell CPT inconclusive, IL-1B inflam inh inactive, DT40 TDP1 no CPT inconclusive, TGFb SMAD3 inh inactive and TDP1 block inactive.
For CCOc1ccc(-c2nnc(SCC(=O)NCc3ccc(C)cc3)nc2-c2ccc(OCC)cc2)cc1 the results were HepG2 tox inactive, TDP1 cell CPT inconclusive, DT40 TDP1 no CPT 13µM, TGFb SMAD3 inh inactive and TDP1 block inactive.
`CN(C)[C@@H]1C(=O)C(C(=O)NCN2CCCC2)=C(O)[C@@]2(O)C(=O)C3=C(O)c4c(O)cccc4[C@@](C)(O)C3C[C@@H]12` (some centres undefined) gave TDP1 cell CPT inactive and DT40 TDP1 no CPT inactive.
For O=C(CSCc1ccccc1)N1CCN(Cc2ccc3c(c2)OCO3)CC1 the results were HepG2 tox inactive, TDP1 cell CPT inconclusive, IL-1B inflam inh inconclusive, DT40 TDP1 no CPT inconclusive, TGFb SMAD3 inh inactive and TDP1 block inactive.
CC(=O)c1ccc(Nc2nc(C)cc(C)n2)cc1 was read as HepG2 tox inactive, TDP1 cell CPT inactive, IL-1B inflam inh inactive, DT40 TDP1 no CPT inactive and TGFb SMAD3 inh inactive.
`COc1ccc(CCn2c(N)c(C#N)c3nc4ccccc4nc32)cc1OC` gave HepG2 tox inactive, TDP1 cell CPT 21µM, IL-1B inflam inh inactive, DT40 TDP1 no CPT 13µM, TGFb SMAD3 inh inactive and TDP1 block inactive.
`Cc1nc2cc(NC(=O)NCc3ccc4c(c3)OCO4)ccc2o1` gave HepG2 tox inactive, TDP1 cell CPT inactive, IL-1B inflam inh inactive, DT40 TDP1 no CPT inactive, TGFb SMAD3 inh inactive and TDP1 block inactive.
